In PubChem BioAssay AID1211 (NMMLSC, 2008):
Active and inactive are the calls of the source. No rule for the calls is given here.

Target: Estrogen receptor (Homo sapiens) (UniProt P03372)
Assay: ERalpha ligand binders by competition, primary screen, cell-based, Cos7 ERalpha-GFP, flow cytometry (AID 1211);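 also: 0% = DMSO vehicle wells and 100% = no E2-Alexa633 signal left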
Details: fluorescent ligand competition, stronger effect = higher value

Chain of Estrogen receptor (Homo sapiens) (P03372 whole entry, looked up): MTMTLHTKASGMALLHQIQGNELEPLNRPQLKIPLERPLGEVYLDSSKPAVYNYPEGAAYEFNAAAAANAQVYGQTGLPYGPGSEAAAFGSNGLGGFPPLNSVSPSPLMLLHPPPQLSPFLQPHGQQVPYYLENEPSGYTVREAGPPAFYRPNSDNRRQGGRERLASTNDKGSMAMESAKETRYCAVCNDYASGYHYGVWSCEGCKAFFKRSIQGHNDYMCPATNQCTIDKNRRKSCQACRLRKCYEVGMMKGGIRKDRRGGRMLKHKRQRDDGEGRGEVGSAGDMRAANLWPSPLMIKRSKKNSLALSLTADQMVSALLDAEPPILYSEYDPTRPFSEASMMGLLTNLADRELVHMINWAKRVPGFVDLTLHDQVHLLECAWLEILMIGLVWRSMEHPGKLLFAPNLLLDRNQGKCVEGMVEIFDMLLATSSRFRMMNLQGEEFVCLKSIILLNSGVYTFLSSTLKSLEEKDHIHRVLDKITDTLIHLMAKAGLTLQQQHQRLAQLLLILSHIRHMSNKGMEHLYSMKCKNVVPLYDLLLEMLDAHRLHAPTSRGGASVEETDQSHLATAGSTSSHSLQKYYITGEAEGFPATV

Compound | inhibition of ligand binding (at 10 µM) | inhibition of ligand binding (binding inhibition, at 0.1 µM) [%]
Cc1ccc(S(=O)(=O)NCCn2c(C)cc3ccccc32)cc1 | 49% (inactive) | 17
O=C(NCc1ccco1)c1cc2c(s1)CSC2 | 24% (inactive) | 25
Cc1nn(-c2ccccc2)c(C)c1NC(=O)Cc1cccs1 | 11% (inactive) | 35
Cc1[nH]c2ccc(-c3nnc(SCC(=O)c4ccccc4F)o3)cc2c1C | 43% (inactive) | 4
O=C(C1c2ccccc2C(=O)N2CCc3ccccc3C12)N1CCN(Cc2ccccc2)CC1 (stereo not drawn) | 41% (inactive) | 12
O=C(COC(=O)CN1C(=O)c2ccccc2C1=O)Nc1ncc(Cl)cc1Cl | 7% (inactive) | 14
CCOC(=O)c1sc(NC(=O)c2ccc3ncsc3c2)nc1C | 33% (inactive) | 36
COc1ccc(C2Nc3ccccc3C(=O)N2c2ccccc2)cc1COc1ccccn1 (stereo not drawn) | 17% (inactive) | 58
COc1cc(/C=N/N2CCN(C3c4ccccc4-c4ccccc43)CC2)ccc1O | 36% (inactive) | 15
CCC(Sc1ncnc2sc(C)c(C)c12)C(=O)OC (stereo not drawn) | 38% (inactive) | 30
COC(=O)c1c(-c2ccncc2)csc1NC(=O)c1ccoc1C | 41% (inactive) | 25
CC(=O)c1ccc(NC(=S)N2CCC(O)CC2)cc1 | 30% (inactive) | 23
Cn1nc([N+](=O)[O-])c2c(-c3nc4ccccc4s3)c(N)n(C3CCCCC3)c2c1=O | 30% (inactive) | 18
O=C(NC1CCN(C(=O)N2c3ccccc3Sc3ccccc32)CC1)c1ccccc1Cl | 36% (inactive) | 37
